From PubChem BioAssay (EPA / NIEHS) come the findings set out here.

The nature of test [1]: ATG_CRE_CIS: Attagene CIS-FACTORIAL HepG2 Assay for human cAMP Responsive Element (CRE) binding protein 3 (AID 2282926). Conditions: HepG2 CRE cis-reporter, Attagene multiplexed mRNA; actives raise or lower the signal. An outline of the steps: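 Induced reporter mRNA from a CRE cis element, measured in HepG2 among many multiplexed units at 24 h. Detection used RT-PCR plus capillary electrophoresis of fluorescent fragments; DMSO served as negative control.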

Test [2] addresses CCAAT/enhancer-binding protein beta (Homo sapiens) (UniProt P17676). Nature of the test: ATG_C_EBP_CIS: Attagene CIS-FACTORIAL HepG2 Assay for human CCAAT/Enhancer Binding Protein (C/EBP) beta (AID 2282927). Particulars: HepG2 Attagene cis-factorial transcription factor reporter; actives raise or lower the signal. An outline of the steps: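 Changes in reporter mRNA, rather than exogenous chimeric receptor activity, reflect native C/EBP signalling in transfected HepG2 cells dosed for 24 h; transcripts are detected by RT-PCR and capillary electrophoresis.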

The nature of test [3]: ATG_CMV_CIS: Attagene CIS-FACTORIAL HepG2 Assay for human CMV (Internal Marker) (AID 2282928).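 Note: endpoint acts as a background internal control marker rather than a target.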 Particulars: HepG2 CMV promoter reporter, transcription factor profiling; actives raise or lower the signal. In outline:
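Readout: fluorescent reporter cDNA fragments separated by capillary electrophoresis after RT-PCR and HpaI cut. Cells: HepG2 carrying transfected cis-promoter reporter constructs, dosed 24 h. Endpoint serves as background internal-marker control, fit bidirectionally versus DMSO.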

The nature of test [4]: ATG_DR4_LXR_CIS: Attagene CIS-FACTORIAL HepG2 Assay for human Liver X Receptor (LXR), DR4 submotif (AID 2282929). Conditions: HepG2 Attagene DR4 cis-reporter, mRNA transcription; actives raise or lower the signal. An outline of the steps: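 Cells were transfected with multiple reporter transcription units, exposed to chemicals for 24 hours, then lysed for RNA. Reporter mRNA induction was measured by RT-PCR with capillary electrophoresis detection and fitted in both directions relative to DMSO.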

For test [5], the target named is Aryl hydrocarbon receptor (Homo sapiens) (UniProt P35869). Put plainly: ATG_Ahr_CIS: Attagene CIS-FACTORIAL HepG2 Assay for human Aryl Hydrocarbon Receptor (Ahr) (AID 2282930). Conditions: HepG2 AhR cis-factorial reporter transcription; actives raise or lower the signal. In outline: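 HepG2, transient MRTU (cis) transfection, 24 h exposure. RNA → cDNA → PCR → 6-FAM primer extension → HpaI 2 h 37 C → CE. Fit: bidirectional, DMSO baseline.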

Test [6] is described as follows: ATG_AP_1_CIS: Attagene CIS-FACTORIAL HepG2 Assay for human Activator Protein 1 (AP-1) (AID 2282931). Conditions: HepG2 Attagene cis-factorial AP-1 reporter mRNA; actives raise or lower the signal. In outline:
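Endogenous transcription-factor activity in human HepG2 liver cells is read through a cis-promoter reporter transcript, sampled 24 h after dosing. Detection uses RT-PCR with capillary electrophoresis; values come from bidirectional fitting relative to DMSO.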

Test [7] in a line: ATG_AP_2_CIS: Attagene CIS-FACTORIAL HepG2 Assay for human Activator Protein 2 (AP-2) (AID 2282932). Particulars: HepG2 AP-2 cis-reporter, Attagene transcription factor profiling; actives raise or lower the signal. An outline of the steps:
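Transiently transfected HepG2 cells are exposed to chemical for 24 h. Reporter transcripts are then measured as fluorescence following RT-PCR and capillary separation, and gain- or loss-of-signal is fitted relative to DMSO.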

Test [8] in a line: ATG_BRE_CIS: Attagene CIS-FACTORIAL HepG2 Assay for human Bone Morphogenetic Protein (BMP) Response Element (BRE) (AID 2282933). Conditions: HepG2 BMP response element reporter, Attagene transcription factor profiling; actives raise or lower the signal. In outline:
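A HepG2 multiplex reporter system measured inducible reporter mRNA 24 h post-dosing. Detection: RT-PCR, 6-FAM primer extension, HpaI digestion, capillary electrophoresis. Activity fitted bidirectionally relative to DMSO.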

Test [9] concerns the target Transcription factor E2F1 (Homo sapiens) (UniProt Q01094). Nature of the test: ATG_E2F_CIS: Attagene CIS-FACTORIAL HepG2 Assay for human E2F Transcription Factor 1 (AID 2282935). Particulars: HepG2 Attagene cis-reporter, E2F reporter RNA transcripts; actives raise or lower the signal. An outline of the steps:
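Fluorescent RT-PCR products, digested with HpaI for 2 h at 37 C, are separated by capillary electrophoresis. Source RNA comes from transfected HepG2 cultures treated for 24 h.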

Test [10] in a line: ATG_E_Box_CIS: Attagene CIS-FACTORIAL HepG2 Assay for human Enhancer Box (E-box) (AID 2282936). Particulars: HepG2 E-box cis-reporter transcription, actives raise or lower the signal. An outline of the steps:
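Fluorescent reporter fragments separated by capillary electrophoresis gave the signal; mRNA came from HepG2 cells transfected with cis-element reporters and treated 24 h. Curves fitted bidirectionally relative to DMSO controls.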

A short description of test [11]: ATG_M_61_CIS: Attagene CIS-FACTORIAL HepG2 Assay for M61 Transcription Factor (Internal Marker) (AID 2282937). Particulars: HepG2 Attagene CIS-FACTORIAL M61 internal marker reporter; actives raise or lower the signal. In outline: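 Cells were transfected with reporter units under cis-regulatory promoters, treated with chemicals for 24 h, then lysed for RNA. Reporter transcripts were quantified by RT-PCR and capillary electrophoresis, and activity was fitted bidirectionally against DMSO.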

The nature of test [12]: ATG_M_19_CIS: Attagene CIS-FACTORIAL HepG2 Assay for M19 Transcription Factor (Internal Marker) (AID 2282939). Particulars: HepG2 Attagene CIS-FACTORIAL M19 internal marker reporter; actives raise or lower the signal. In outline:
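Chemical-treated HepG2 (24 h) with MRTU constructs; reporter transcripts detected by fluorescent RT-PCR fragment analysis on capillary electrophoresis. Internal background marker, DMSO as baseline.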

Test [13] is described as follows: ATG_ERE_CIS: Attagene CIS-FACTORIAL HepG2 Assay for Estrogen Response Element (ERE) (AID 2282940). Particulars: HepG2 ERE cis-reporter, Attagene RNA transcript; actives raise or lower the signal. In outline: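 Human liver cells (HepG2) bearing transiently transfected, promoter-regulated reporter units were exposed 24 h. Reporter mRNA induction was detected by capillary electrophoresis of labelled RT-PCR products and fitted bidirectionally to DMSO.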

Test [14] can be described thus: ATG_Ets_CIS: Attagene CIS-FACTORIAL HepG2 Assay for human Erythroblast Transformation Specific (ETS) (AID 2282941). Conditions: HepG2 ETS cis-reporter transcription, actives raise or lower the signal. In outline: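 RT-PCR/capillary electrophoresis fluorescence read-out of reporter mRNA; HepG2 transient multi-reporter transfection; 24 h compound exposure; gain or loss of signal fitted bidirectionally relative to DMSO.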

Test [15] can be described thus: ATG_FoxO_CIS: Attagene CIS-FACTORIAL HepG2 Assay for human Forkhead box O (FoxO) (AID 2282943). Particulars: HepG2 Attagene cis-reporter, FoxO element, mRNA; actives raise or lower the signal. In outline:
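Human hepatoma HepG2 cells carry transiently introduced reporter transcription units controlled by cis promoter elements. Chemical treatment lasted 24 h, and mRNA signal was compared with DMSO.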

Test [16] is described as follows: ATG_GLI_CIS: Attagene CIS-FACTORIAL HepG2 Assay for human Zinc Finger Protein GLI1 (AID 2282945). Conditions: HepG2, Attagene cis-factorial reporter mRNA, GLI element; actives raise or lower the signal. An outline of the steps: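 Bidirectional curve fits relative to DMSO, using reporter mRNA levels from RT-PCR plus capillary electrophoresis. Cells were HepG2 transiently carrying cis-regulated reporter constructs, harvested 24 h after dosing.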

Test [17] is described as follows: ATG_EGR_CIS: Attagene CIS-FACTORIAL HepG2 Assay for human Early Growth Response 1 (EGR1) (AID 2282938). Conditions: HepG2 Attagene CIS-FACTORIAL EGR reporter mRNA; actives raise or lower the signal. An outline of the steps:
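Endogenous TF activity in HepG2 liver cells was gauged through cis-promoter reporter constructs transiently transfected. After 24 h dosing, reporter mRNA was quantified by RT-PCR and capillary electrophoresis, and curves fitted in both directions versus DMSO.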

Test [18] has as its target Hepatocyte nuclear factor 3-beta (Homo sapiens) (UniProt Q9Y261). Put plainly: ATG_FoxA2_CIS: Attagene CIS-FACTORIAL HepG2 Assay for human Forkhead box A2 (FOXA2) (AID 2282942). Particulars: HepG2 cis-reporter transcription factor activity, 24 h; actives raise or lower the signal. In outline: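 Endogenous transcription factor activity was read in HepG2 cells carrying transiently transfected cis-promoter reporter units. After 24 h dosing, reporter mRNA was quantified by RT-PCR and capillary electrophoresis, and values fitted bidirectionally versus DMSO.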

Test [19] can be described thus: ATG_GATA_CIS: Attagene CIS-FACTORIAL HepG2 Assay for human GATA Binding Protein (AID 2282944). Particulars: HepG2 GATA cis-element reporter, Attagene multiplex mRNA; actives raise or lower the signal. In outline: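 Transfected cis-reporter HepG2 cells were treated with chemicals for 24 hours. Total RNA was then converted to cDNA, amplified with reporter-specific primers and analysed by fluorescent capillary electrophoresis, using DMSO-treated wells as baseline.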

The target in test [20] is Retinoic acid receptor alpha (Homo sapiens) (UniProt P10276). Nature of the test: ATG_DR5_RAR_CIS: Attagene CIS-FACTORIAL HepG2 Assay for human Retinoic Acid Receptor Alpha (RARE), DR5 submotif (AID 2282934). Particulars: HepG2 Attagene cis-factorial RARE DR5 reporter, mRNA; actives raise or lower the signal. In outline:
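HepG2, transient cis-reporter transfection, 24 h exposure. mRNA readout: RT-PCR, FAM label, HpaI cut, capillary electrophoresis. DMSO baseline, gain/loss fitting.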

Active and inactive are the calls of the source. Rule for the calls: active = hit-call score of the fitted dose curve at least 0.9, where 1 is the maximum; inactive = score below 0.9.

Transcription factor E2F1 (Homo sapiens), sequence (Q01094 whole entry, looked up): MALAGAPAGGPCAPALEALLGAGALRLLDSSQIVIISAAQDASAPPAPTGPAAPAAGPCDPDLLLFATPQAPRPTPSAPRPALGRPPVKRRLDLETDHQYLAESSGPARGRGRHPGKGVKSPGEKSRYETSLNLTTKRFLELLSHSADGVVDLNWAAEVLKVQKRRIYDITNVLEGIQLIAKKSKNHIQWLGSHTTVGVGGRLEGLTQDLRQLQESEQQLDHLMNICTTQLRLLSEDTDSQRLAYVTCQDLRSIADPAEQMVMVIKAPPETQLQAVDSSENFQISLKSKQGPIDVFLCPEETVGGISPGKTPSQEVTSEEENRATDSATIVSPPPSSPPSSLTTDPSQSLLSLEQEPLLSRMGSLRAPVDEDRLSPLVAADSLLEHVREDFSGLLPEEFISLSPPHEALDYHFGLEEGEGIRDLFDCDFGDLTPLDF
Hepatocyte nuclear factor 3-beta (Homo sapiens), sequence (Q9Y261 whole entry, looked up): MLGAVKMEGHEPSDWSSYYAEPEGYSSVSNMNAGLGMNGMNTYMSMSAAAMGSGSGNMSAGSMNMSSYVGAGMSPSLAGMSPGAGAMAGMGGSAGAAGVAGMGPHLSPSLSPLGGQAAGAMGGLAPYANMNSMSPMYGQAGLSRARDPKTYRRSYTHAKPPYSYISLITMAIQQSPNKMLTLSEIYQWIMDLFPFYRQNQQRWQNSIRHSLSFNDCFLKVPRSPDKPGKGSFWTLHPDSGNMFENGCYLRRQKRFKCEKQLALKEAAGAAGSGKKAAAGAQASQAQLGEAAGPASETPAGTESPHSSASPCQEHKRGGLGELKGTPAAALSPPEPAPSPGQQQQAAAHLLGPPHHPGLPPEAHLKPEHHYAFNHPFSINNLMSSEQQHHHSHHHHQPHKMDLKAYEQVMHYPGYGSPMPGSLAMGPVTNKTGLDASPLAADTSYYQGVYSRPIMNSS
Retinoic acid receptor alpha (Homo sapiens), sequence (P10276 whole entry, looked up): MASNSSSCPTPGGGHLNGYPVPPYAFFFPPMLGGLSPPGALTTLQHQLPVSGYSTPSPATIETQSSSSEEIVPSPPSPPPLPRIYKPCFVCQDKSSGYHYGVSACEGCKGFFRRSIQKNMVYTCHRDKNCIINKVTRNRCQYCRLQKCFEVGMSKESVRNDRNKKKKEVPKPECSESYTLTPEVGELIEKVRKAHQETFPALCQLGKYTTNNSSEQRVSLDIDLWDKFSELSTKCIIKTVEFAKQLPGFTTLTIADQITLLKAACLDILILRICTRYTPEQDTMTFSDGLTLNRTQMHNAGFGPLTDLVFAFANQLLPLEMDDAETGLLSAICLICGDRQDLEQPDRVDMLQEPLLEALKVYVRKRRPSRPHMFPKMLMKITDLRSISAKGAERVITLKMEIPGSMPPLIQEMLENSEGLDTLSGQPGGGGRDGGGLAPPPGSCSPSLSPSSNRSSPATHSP
CCAAT/enhancer-binding protein beta (Homo sapiens), sequence (P17676 whole entry, looked up): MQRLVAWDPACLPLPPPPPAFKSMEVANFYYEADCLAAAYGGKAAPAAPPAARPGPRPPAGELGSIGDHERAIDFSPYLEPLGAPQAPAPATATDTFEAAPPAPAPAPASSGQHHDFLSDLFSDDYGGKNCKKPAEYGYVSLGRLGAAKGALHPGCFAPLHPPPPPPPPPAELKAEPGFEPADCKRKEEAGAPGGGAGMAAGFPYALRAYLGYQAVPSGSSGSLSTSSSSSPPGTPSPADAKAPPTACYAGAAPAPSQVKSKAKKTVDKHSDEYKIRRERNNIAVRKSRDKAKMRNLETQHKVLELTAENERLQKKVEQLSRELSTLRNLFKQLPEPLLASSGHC
Aryl hydrocarbon receptor (Homo sapiens), sequence (P35869 whole entry, looked up): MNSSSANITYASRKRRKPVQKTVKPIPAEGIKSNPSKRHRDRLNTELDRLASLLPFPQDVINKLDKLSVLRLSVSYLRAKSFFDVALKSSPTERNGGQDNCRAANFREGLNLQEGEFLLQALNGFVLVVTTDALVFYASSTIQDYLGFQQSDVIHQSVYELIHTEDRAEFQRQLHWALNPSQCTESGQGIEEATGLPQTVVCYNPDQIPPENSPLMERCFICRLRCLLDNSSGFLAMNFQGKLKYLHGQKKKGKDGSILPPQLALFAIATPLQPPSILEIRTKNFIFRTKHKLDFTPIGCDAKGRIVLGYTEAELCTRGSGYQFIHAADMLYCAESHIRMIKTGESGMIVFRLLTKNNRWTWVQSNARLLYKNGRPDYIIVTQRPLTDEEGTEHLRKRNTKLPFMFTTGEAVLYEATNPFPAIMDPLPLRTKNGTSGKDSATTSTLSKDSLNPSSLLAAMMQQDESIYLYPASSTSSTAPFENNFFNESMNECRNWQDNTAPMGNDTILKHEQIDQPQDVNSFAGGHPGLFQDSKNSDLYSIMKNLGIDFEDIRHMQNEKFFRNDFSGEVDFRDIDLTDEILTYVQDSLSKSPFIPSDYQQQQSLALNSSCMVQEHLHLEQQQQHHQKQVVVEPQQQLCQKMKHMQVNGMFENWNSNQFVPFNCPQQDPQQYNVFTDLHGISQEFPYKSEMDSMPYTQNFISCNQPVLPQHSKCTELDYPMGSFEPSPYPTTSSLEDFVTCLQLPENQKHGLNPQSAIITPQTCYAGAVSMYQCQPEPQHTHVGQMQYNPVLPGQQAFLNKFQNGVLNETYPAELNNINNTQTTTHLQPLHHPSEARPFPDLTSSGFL

Consider `C=COCCCC`, for which the call in test [1], in test [2], in test [3], in [4], in test [5] and in test [6] was inactive. Also, the result in test [7], in [8], in test [9], in test [10], in test [11] and in test [12] was inactive. Further, the call in [13], in test [14], in test [15] and in [16] was inactive.
For the compound `O=S(=O)(O)c1cc(S(=O)(=O)O)c2ccc3c(S(=O)(=O)O)cc(S(=O)(=O)O)c4ccc1c2c43`, the compound was called inactive in test [1], in test [2], in test [3], in [4], in test [5] and in test [6]. Further, the result in [7], in [8], in test [9], in [10], in test [11] and in test [17] was inactive. In addition, the call in [12], in [13], in test [14], in test [18], in test [15] and in test [19] was inactive. Besides, the call in test [16] was inactive.
As a reminder, the AC50 is the concentration giving half of the maximal activity seen. As to `O=c1cc(-c2ccccc2)oc2ccccc12`, the compound was called inactive in test [1], in [2], in test [4], in test [6], in [20] and in [9]. In addition, the outcome in test [10], in test [11], in test [12], in test [13], in test [14] and in test [18] was inactive. For the same compound, the compound was classed as inactive in test [15], in test [19] and in test [16]. The results for the AC50 in test [3], in test [5] and in [7] were 27.7 µM (active), 7.62 µM (active) and 26.3 µM (active), respectively.
Regarding `CC1(C)[C@H]2CC[C@]1(C)C(=O)C2`, the compound was called inactive in test [1], in test [2], in [3], in test [4], in test [5] and in test [6]. In addition, the compound was classed as inactive in [7], in test [8], in [9], in [10], in test [11] and in test [17]. Further, the compound was called inactive in test [12], in [13], in test [14], in [18], in test [15] and in [19]. Besides, the outcome in test [16] was inactive.
With `CC(C)c1ccc(C#N)cc1`, the compound was classed as inactive in [1], in test [2], in [3], in test [4], in test [5] and in test [6]. The compound was classed as inactive in [7], in [8], in test [20], in test [9], in test [11] and in test [12]. Further, the compound was called inactive in [13], in test [14], in test [18], in test [15], in test [19] and in test [16].
In the case of `CCCCCCCCCCCCCCCC(=O)OCC`, the result in [1], in test [2], in [3], in test [4], in test [5] and in test [6] was inactive. The outcome in test [7], in test [8], in [9], in test [10], in test [11] and in [17] was inactive. For the same compound, the outcome in test [12], in test [13], in test [14], in test [18], in test [19] and in [16] was inactive.
For `CC(=O)[C@@]1(O)CC[C@H]2[C@@H]3C[C@H](C)C4=CC(=O)C=C[C@]4(C)[C@@]3(F)[C@@H](O)C[C@@]21C`, the result in test [1], in test [2], in [3], in test [4], in test [5] and in [6] was inactive. The result in [7], in test [8], in test [9], in test [10], in test [11] and in test [17] was inactive. Further, the compound was called inactive in test [12], in test [13], in test [14], in test [18], in test [15] and in [19]. In addition, the compound was classed as inactive in [16].
In the case of `CNC(=S)NN`, the compound was classed as inactive in test [1], in test [2], in test [3], in test [4], in [5] and in test [6]. Besides, the compound was classed as inactive in test [7], in test [20], in test [9], in test [10], in test [11] and in test [17]. For the same compound, the outcome in test [12], in [13], in [14], in test [18], in test [15] and in [16] was inactive.
